Several values for one entry are separate records, joined by “and”; a condition that tells them apart may be missing. Identical values can stand only once. Inconclusive results are not listed. Some structures have more than one record in an assay (separate samples or runs), and their calls can disagree. Activity calls are given as the source filed them. How the source made its calls: active means hit-call score of the fitted dose curve at least 0.9, where 1 is the maximum; inconclusive means response in the unintended direction; inactive means score below 0.9.

Sequence of Cellular tumor antigen p53 (Homo sapiens) (P04637 whole entry, looked up): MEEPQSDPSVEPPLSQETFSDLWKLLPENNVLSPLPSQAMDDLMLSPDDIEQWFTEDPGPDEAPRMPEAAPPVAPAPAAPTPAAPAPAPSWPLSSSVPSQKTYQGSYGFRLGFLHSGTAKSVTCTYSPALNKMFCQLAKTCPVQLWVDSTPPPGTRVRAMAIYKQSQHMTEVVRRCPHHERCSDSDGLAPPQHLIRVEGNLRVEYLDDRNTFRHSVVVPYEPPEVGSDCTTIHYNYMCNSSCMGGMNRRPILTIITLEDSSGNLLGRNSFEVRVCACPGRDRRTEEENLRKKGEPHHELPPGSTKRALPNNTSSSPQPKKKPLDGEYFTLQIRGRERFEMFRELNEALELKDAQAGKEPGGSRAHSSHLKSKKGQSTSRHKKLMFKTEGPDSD

For the first test, the target named is Cellular tumor antigen p53 (Homo sapiens) (UniProt P04637). Put plainly: TOX21_p53_BLA_p3_ratio: Tox21 HCT-116 p53 Agonism Beta-lactamase Assay, Ratio, Phase 3 (AID 2283596). The procedure, abridged:
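Cells were seeded at 4000/well, rested 5 h at 37C, then dosed with DMSO compound solutions (217-fold dilution) for 16 h. CCF4-AM substrate was loaded for 2 h at room temperature, and the 460/530 nm emission ratio was fitted for gain of signal versus DMSO.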
The AC50 is the midpoint of the concentration-response curve, whichever way the signal moves. Take `NC(=NCCCCCCN=C(N)/N=C(\N)Nc1ccc(Cl)cc1)/N=C(\N)Nc1ccc(Cl)cc1`: the concentration at half-maximal activity (AC50) was 72.6 µM (active) [middle of 4 runs] and the result was inactive.

For `O=C(O)C(=O)O`, the result was inactive.

As to `O=C(O)c1cccc(C(=O)O)n1`, the outcome was inactive.

For `CC1=NN(c2ccccc2)C(=O)C1`, the outcome was inactive.

Take `Clc1ccc(Nc2nnc(Cc3ccncc3)c3ccccc23)cc1`: the result was inactive.

With `NCc1cccc(CN)c1`, the result was inactive.

In the case of `CCC(=O)O`, the outcome was inactive.

As for `CCCCCCCCC1CCC(=O)O1` (stereo not drawn), the outcome was inactive.

For `CCOCCOCC`, the result was inactive.

For the molecule `CC(=O)CC(C)C`, the result was inactive.

Consider `C=CC(C)(CCC=C(C)C)OC(C)=O` (stereo not drawn), for which the outcome was inactive.

With `C[C@]12CC[C@@H]3c4ccc(O)cc4CC[C@H]3[C@@H]1C[C@@H](O)[C@@H]2O`, the result was inactive.

With `Cc1ccc(C(=O)c2ccccc2)cc1`, the result was inactive.

In the case of `CCCCCCCCCCCCOC(=O)c1cc(O)c(O)c(O)c1`, the AC50 is 57.6 µM (active) and 81.5 µM (active).

As for `CCOC(C)=O`, the outcome was inactive.

For `O=C(c1cc(O)c(O)c(O)c1)c1ccc(O)c(O)c1O`, the AC50 was 60.9 µM (active) and 84.5 µM (active).

As for `CCC(=O)C=Cc1ccc(OC)cc1`, the outcome was inactive.

Take `CCCCCCC(C)(C)C(=O)O`: the result was inactive.

Turning to `CC(=O)Nc1ccc(S(N)(=O)=O)cc1`, the outcome was inactive.

For the molecule `O=C1c2ccccc2C(=O)c2c(O)c(O)cc(O)c21`, the result was inactive.

Regarding `NCCN`, the outcome was inactive.

On to `COC(=O)CC(C(C)=O)C(=O)OC` (stereo not drawn), for which the result was inactive.

For the molecule `COCN(COC)c1nc(N(COC)COC)nc(N(COC)COC)n1`, the result was inactive.

For `CCOC(=O)CN[C@@H](C(=O)N1CC[C@H]1C(=O)NCc1ccc(/C(N)=N/O)cc1)C1CCCCC1`, the result was inactive.

Turning to `Cc1cc(C(C)(C)C)c(O)c(C(C)(C)C)c1`, the result was inactive.

Regarding `Cc1ccc(C)c(S(=O)(=O)O)c1`, the outcome was inactive.

System in another test: not listed separately
The test is described as follows: TOX21_p53_BLA_p4_viability: Viability Assessment in the Tox21 HCT-116 p53 Agonism Beta-lactamase Assay, Phase 4 (AID 2283597).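 Further: hits lower the luminescence signal meaning cytotoxicity.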 The procedure, abridged: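 4000 HCT116 cells per well; 5 h attachment; compounds from DMSO, 217-fold dilution; 16 h at 37C. Then CCF4-AM, 2 h RT, followed by CellTiter-Glo, 30 min RT, luminescence. Decrease = cytotoxicity.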
On to `CCCC=O`, for which the result was inactive.

`CC1=NN(c2ccccc2)C(=O)C1`: the call was inactive.

Turning to `NCc1cccc(CN)c1`, the molecule was called inactive.

As to `c1ccc(CNc2ncnc3c2ncn3C2CCCCO2)cc1` (stereo not drawn), the molecule was classed as inactive.

For `Cc1ccc(S(=O)(=O)O)cc1`, the molecule was classed as inactive.

Turning to `CCOCCOCC`, the molecule was classed as inactive.

On to `CC(=O)CC(C)C`, for which the outcome was inactive.

As to `C=CC(C)(CCC=C(C)C)OC(C)=O` (stereo not drawn), the call was inactive.

Take `C[C@]12CC[C@@H]3c4ccc(O)cc4CC[C@H]3[C@@H]1C[C@@H](O)[C@@H]2O`: the molecule was classed as inactive.

For `Cc1ccc(C(=O)c2ccccc2)cc1`, the call was inactive.

For `CCCCCCCCCCCCOC(=O)c1cc(O)c(O)c(O)c1`, the AC50 was 46.1 µM (active) and 30.9 µM (active).

With `CCOC(C)=O`, the molecule was classed as inactive.

For the molecule `O=C(c1cc(O)c(O)c(O)c1)c1ccc(O)c(O)c1O`, the outcome was inactive.

As for `CCCCCCCCCCCCCCCC(=O)OC`, the result was inactive.

For `CCC(=O)C=Cc1ccc(OC)cc1`, the molecule was called inactive.

As for `O=C1c2ccccc2C(=O)c2c(O)c(O)cc(O)c21`, the result was inactive.

As to `COCN(COC)c1nc(N(COC)COC)nc(N(COC)COC)n1`, the call was inactive.

As for `CCOC(=O)CN[C@@H](C(=O)N1CC[C@H]1C(=O)NCc1ccc(/C(N)=N/O)cc1)C1CCCCC1`, the molecule was called inactive.

As for `OCC1CCC(CO)CC1` (stereo not drawn), the result was inactive.

For the molecule `CC(C)C=O`, the call was inactive.

Turning to `Cc1cc(C(C)(C)C)c(O)c(C(C)(C)C)c1`, the call was inactive.

Take `Cc1ccc(C)c(S(=O)(=O)O)c1`: the molecule was called inactive.

Consider `CC(C)(C)C1CCCCC1O` (stereo not drawn), for which the molecule was called inactive.

The next test has as its target Cellular tumor antigen p53 (Homo sapiens) (UniProt P04637). The test is described as follows: TOX21_p53_BLA_p5_ratio: Tox21 HCT-116 p53 Agonism Beta-lactamase Assay, Ratio, Phase 5 (AID 2283599). The procedure, abridged: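 HCT-116 cells carrying a p53-inducible beta-lactamase reporter were seeded at 4000 cells/well and dosed after 5 h with compound in DMSO (217-fold dilution). After 16 h at 37C, CCF4-AM substrate was added for 2 h, and the 460/530 nm emission ratio was scored as gain-of-signal versus DMSO.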
Turning to `NC(=NCCCCCCN=C(N)/N=C(\N)Nc1ccc(Cl)cc1)/N=C(\N)Nc1ccc(Cl)cc1`, the half-maximal activity concentration (AC50) is 79.6 µM (active) [middle of 4 runs] and the result was inactive.

On to `CCCC=O`, for which the outcome was inactive.

In the case of `O=C(O)C(=O)O`, the result was inactive.

`CCN(CC)CC`: the outcome was inactive.

With `O=C(O)c1cccc(C(=O)O)n1`, the result was inactive.

For `CC1=NN(c2ccccc2)C(=O)C1`, the outcome was inactive.

As for `Clc1ccc(Nc2nnc(Cc3ccncc3)c3ccccc23)cc1`, the result was inactive.

`CCC(=O)O`: the outcome was inactive.

With `CCCCCCCCC1CCC(=O)O1` (stereo not drawn), the result was inactive.

`CCOCCOCC`: the outcome was inactive.

On to `CC(=O)CC(C)C`, for which the outcome was inactive.

In the case of `C=CC(C)(CCC=C(C)C)OC(C)=O` (stereo not drawn), the result was inactive.

`C[C@]12CC[C@@H]3c4ccc(O)cc4CC[C@H]3[C@@H]1C[C@@H](O)[C@@H]2O`: the result was inactive.

`Cc1ccc(C(=O)c2ccccc2)cc1`: the result was inactive.

For the molecule `CCCCCCCCCCCCOC(=O)c1cc(O)c(O)c(O)c1`, the AC50 was 48.3 µM (active) and 77 µM (active).

As for `CCOC(C)=O`, the outcome was inactive.

With `O=C(c1cc(O)c(O)c(O)c1)c1ccc(O)c(O)c1O`, the AC50 was 86.8 µM (active) and 74.6 µM (active).

In the case of `CCC(=O)C=Cc1ccc(OC)cc1`, the result was inactive.

For the molecule `CCCCCCC(C)(C)C(=O)O`, the outcome was inactive.

Regarding `O=C1c2ccccc2C(=O)c2c(O)c(O)cc(O)c21`, the result was inactive.

In the case of `NCCN`, the outcome was inactive.

On to `COC(=O)CC(C(C)=O)C(=O)OC` (stereo not drawn), for which the result was inactive.

Take `COCN(COC)c1nc(N(COC)COC)nc(N(COC)COC)n1`: the outcome was inactive.

Take `OCC1CCC(CO)CC1` (stereo not drawn): the outcome was inactive.

For the molecule `CC(C)C=O`, the result was inactive.

In the case of `Cc1cc(C(C)(C)C)c(O)c(C(C)(C)C)c1`, the outcome was inactive.

Take `CC(C)(C)C1CCCCC1O` (stereo not drawn): the result was inactive.

For the origin of these results see PubChem BioAssay (EPA / NIEHS).
